MITF primary = MITF inhibitors, primary screen, biochemical, AlphaScreen, human | Microphthalmia-associated transcription factor (Homo sapiens), O75030 | AlphaScreen MITF homodimerization, bead proximity signal | inhibition, % at 2.6 µM | 650,000 compounds, 0.91% hits; in the data active = inhibition above about 50%;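 note: 0% = vehicle wells with protein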
FBW7 activator = FBW7 E3 ligase activators, primary screen, biochemical, AlphaScreen, human. F-box/WD repeat-containing protein 7 (Homo sapiens), Q969H0. AID 1259310, 2017. 650,000 compounds, 0.13% hits. normalized activity (activation), % at 26.1 µM. AlphaScreen FBW7–phospho-cyclin E peptide binding, activator screen; in the data active = normalized activity above about 1.9%;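 note: purified mutant Fbw7 with reduced substrate affinity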
GPR151 activ = activators of human GPR151, primary screen, cell-based, PathHunter beta-arrestin, luminescence; activation, % at 11.2 µM; AID 1508602, 2020; 650,000 compounds, 1% hits; PathHunter beta-arrestin GPR151 cells; in the data active = activation above about 4.9%;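 note: 0% = median of compound wells and 100% = cells with positive control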
Target sequence (Q8TDV0 whole entry, looked up): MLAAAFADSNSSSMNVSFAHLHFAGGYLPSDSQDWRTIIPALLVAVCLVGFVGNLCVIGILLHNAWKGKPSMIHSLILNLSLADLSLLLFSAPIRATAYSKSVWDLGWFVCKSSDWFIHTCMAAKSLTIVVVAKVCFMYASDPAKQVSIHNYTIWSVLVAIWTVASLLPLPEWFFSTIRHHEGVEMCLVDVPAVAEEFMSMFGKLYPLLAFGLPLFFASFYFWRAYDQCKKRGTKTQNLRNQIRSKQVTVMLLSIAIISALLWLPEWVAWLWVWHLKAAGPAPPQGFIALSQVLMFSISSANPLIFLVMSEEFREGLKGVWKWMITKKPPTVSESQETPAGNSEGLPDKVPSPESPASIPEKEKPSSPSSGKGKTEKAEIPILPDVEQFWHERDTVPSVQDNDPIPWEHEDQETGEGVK
TEAD-YAP block = TEAD-YAP interaction inhibition, primary screen, TEAD-YAP interaction inhibitor project, luminescence, HEK-TIYL cells; 640,000 compounds, 1.4% hits; TEAD-Gal4/YAP UAS-luciferase luminescence; AID 1259422, 2018; inhibition, % at 9.12 µM; in the data active = inhibition above about 32%;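 note: 0% = median of test compound wells and 100% = reference inhibitor wells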
* marks the source's active call; other numbers are inactive results. In the library only some 3.5% were active in any assay of this set; here they are far more common.

SMILES	MITF primary	FBW7 activator	GPR151 activ	TEAD-YAP block
CCCc1ccc(-c2ccc(C(=O)OCc3ccco3)cc2)nc1	1.0	-0.1	-2.0	52.3*
CCOc1ccc(S(=O)(=O)N2CCCc3ccccc32)c2cccnc12	-9.2	-0.2	-0.7	48.5*
Nc1nccc(-c2ccc3nc(C4COc5ccc(C(=O)NC6CCCC6)cc5C4)[nH]c3c2)n1 (stereo not drawn)	14.0	2.4*	1.7	-1.7
COc1ccc(CCC(=O)Nc2c(C)nc3c(C)cccn3c2=O)cc1	-1.1	0.0	1.6	5.0
CN(c1ccc(Br)cc1)S(=O)(=O)c1ccc2c(c1)oc(=O)n2C	9.3	-0.2	0.8	34.0*
O=C(NC1CCN(Cc2ccccc2)CC1)c1ccc2nc(N3CCN(Cc4ccc5c(c4)OCO5)CC3)sc2c1	6.1	-0.2	1.1	44.3*
Cc1ccc(N2CCN(c3ncnc4c3c(-c3ccccc3)cn4-c3ccc(Br)cc3)CC2C)cc1 (stereo not drawn)	-3.0	3.7*	-0.6	-4.6
CC1C(O)=C(c2nc3ccccc3[nH]2)c2nc(=O)c3ccccc3n21 (stereo not drawn)	17.1	-0.8	-0.9	54.1*
COCCCNCCOCCOc1ccc(Cl)cc1C(C)(C)C	4.5	0.0	-0.7	-1.4
COc1cc(OC)cc(C2NCCc3cc(OC)c(OC)cc32)c1 (stereo not drawn)	2.8	-0.1	2.0	4.5
Cn1cc(/C=C2/SC(N)=NC2=O)c2ccccc21	15.1	0.7	-0.7	-4.0
O=C(/C=C/Nc1ccccc1F)c1ccc(Br)cc1	23.0	0.8	-2.3	-46.9
C=CCn1c(C)cc(C2=NNC(=NC3CC3)SC2)c1C	17.9	0.3	-1.3	95.3*
CCOc1ccccc1N1CCN(C(=O)c2cc(-c3cccc(C)c3)nc3ccccc23)CC1	22.1	-0.1	0.2	41.8*
O=C(O)c1cccc2[nH]c(C(F)(F)F)nc12	15.6	0.2	0.7	11.5
Cc1ccc(Cl)cc1N1CCN(C(=O)c2ccc3c(c2)NC(=O)CS3)CC1	10.7	-0.1	1.4	60.2*
c1ccc(-c2cnn3c(NCCc4ccccn4)ccnc23)cc1	-22.1	-0.1	0.8	57.0*
COc1cc(/C=C2/NC(=S)NC2=O)ccc1O	-0.5	0.1	0.2	54.4*
O=C(N[C@H]1C[C@H]2C(=O)N3CCC[C@@H]3C(=O)N2C1)c1cccc2ccccc12	7.8	0.0	-2.4	0.0
O=C(NCCO)c1ccc(-c2ccccc2)cc1	12.7	0.0	0.7	-7.2
Cc1ccc(C(=O)Nc2ccc(OCC(=O)O)cc2)cc1	7.8	-0.1	0.0	37.0*
COc1cccc(-c2cc(C(=O)N/N=C/c3ccccc3O)[nH]n2)c1	22.5	0.1	-1.4	-18.1
CCCc1ccc(-c2ccc(OC(=O)C3CCCCC3)cc2)nc1	0.0	-0.1	-1.6	72.7*
COCc1ccc([C@@H]2C[C@H]3CN(C4Cc5ccccc5C4)C(=O)[C@]34CCCN24)o1	6.1	0.4	3.8	-5.8
O=S(=O)(c1ccc(Cl)cc1)N1CCN(Cc2cccnc2)CC1	4.1	0.0	-1.3	-2.0
SMILES	MITF primary	FBW7 activator	GPR151 activ	TEAD-YAP block
c1ccc(-c2nc(NC3CCCCC3)cc(-c3cccnc3)n2)nc1	18.9	-0.8	-0.6	69.2*
Fc1cc(-c2nc(Nc3ccc(Cn4ccnc4)cc3)ncc2F)cc(N2CCOCC2)c1	4.3	-0.1	0.1	89.4*
NC(=O)C1CCN(c2csc3ccccc3c2=O)CC1	17.5	0.4	-2.3	4.2
CC(=O)c1cccc(NC(=O)COC(=O)c2ccc(Cl)c(N)c2)c1	-2.9	-0.1	-0.3	-3.3
O=C1ON=C(c2ccccc2)/C1=C/c1c(OCc2ccc(Cl)cc2)ccc2ccccc12	20.7	0.1	0.1	-62.3
O=C(NC1CC1)c1ccc(-c2nc(Nc3ccccc3)c3ncn(-c4ccsc4)c3n2)cc1	13.2	25.2*	1.3	23.0
CCOC(=O)c1sc(N)c(C#N)c1COC(=O)CCc1nc2ccccc2s1	7.7	0.4	0.2	7.9
Cc1ccc(CSc2nc3ccccc3c(=O)n2CCn2c(SCc3ccc(C)cc3)nc3ccccc3c2=O)cc1	5.4	-0.2	3.5	-8.5

Screening data from PubChem.
